Experimental data published in PubChem BioAssay (NCATS).
Inconclusive results are not listed. The source made the active and inactive calls. Calls follow the shape of the full dose curve; tested in HEK293 reporter line.
Potency is read from the fitted curve at half-maximal effect.

Assay: qHTS for Inhibitors of the Functional Ribonucleoprotein Complex (vRNP) of Lassa (LASV) Arenavirus: Viability assay - alamar blue signal for LASV Primary Screen (AID 1347083); also: nearly all actives have a fitted effect of over 80% in size
Settings: cell viability, alamar blue fluorescence (LASV minigenome counter-screen); series mostly up to 57.5 µM
With `CN(C)CCCNC(=O)c1ccc(-c2cc(O)c3ncccc3c2)cc1` the Potency was 38.5 µM (active).
With `C[C@@]12O[C@@H](C[C@]1(O)CO)n1c3ccccc3c3c4c(c5c6ccccc6n2c5c31)CNC4=O` the Potency was 0.432 µM (active).
In the case of `CCn1c(-c2nonc2N)nc2c(C#CC(C)(C)O)ncc(OC[C@H]3CCCNC3)c21`, the Potency is reported as 0.0611 µM (active).
In the case of `CC(C)(C)OC(=O)Nc1ccc(-c2cc(C(=O)NCCCCCCC(=O)NO)no2)cc1`, the Potency is reported as 17.2 µM (active).
In the case of `CC(=O)c1c(C)c2cnc(Nc3ccc(N4CCNCC4)cn3)nc2n(C2CCCC2)c1=O`, the Potency is reported as 30.6 µM (active).
In the case of `CC[C@H](Nc1ncnc2nc[nH]c12)c1nc2cccc(F)c2c(=O)n1-c1ccccc1`, the Potency is reported as 24.3 µM (active).
In the case of `Nc1ccccc1NC(=O)c1ccc(CNC(=O)OCc2cccnc2)cc1`, the Potency is reported as 12.2 µM (active).
With `CCN(CC)CCCCNc1ncc2cc(-c3cc(OC)cc(OC)c3)c(NC(=O)NC(C)(C)C)nc2n1` the Potency was 19.3 µM (active).
In the case of `CCOc1cc(C(=O)Nc2ccc(Cl)c(-c3nc4ccccc4[nH]3)c2)cc(OCC)c1OCC`, the Potency is reported as 17.2 µM (active).
With `CN1CCN(c2ccc3nc(-c4c(N)c5c(F)cccc5[nH]c4=O)[nH]c3c2)CC1` the Potency was 2.17 µM (active).
In the case of `CN(C)CCCN=c1c2ccccc2n(C)c2[nH]c(=O)n(C)c(=O)c12`, the Potency is reported as 19.3 µM (active).
With `Nc1nc(Nc2ccc(S(N)(=O)=O)cc2)nn1C(=O)c1c(F)cccc1F` the Potency was 24.3 µM (active).
In the case of `CC(C)c1ccc2c(c1)c(SC(C)(C)C)c(CC(C)(C)C(=O)O)n2Cc1ccc(Cl)cc1`, the Potency is reported as 12.2 µM (active).
In the case of `CC(C)[C@H](C(=O)Nc1ccc(C(=O)NO)cc1)c1ccccc1`, the Potency is reported as 5.44 µM (active).
For `O=C(c1ccc(Nc2nccc(-c3cc4ccccc4s3)n2)cc1)N1CCC(N2CCCC2)CC1`, the Potency was 21.7 µM (active).
In the case of `Nc1ccc(C(=O)c2cc3c(ccc4ccccc43)[nH]2)cc1`, the Potency is reported as 17.2 µM (active).
With `C#Cc1cccc(Nc2ncnc3cc(OC)c(OCCCCCCC(=O)NO)cc23)c1` the Potency was 3.43 µM (active).
For `Cc1cccc(C=NNc2cc(N3CCOCC3)nc(OCCc3ccccn3)n2)c1`, the Potency was 1.93 µM (active).
In the case of `Cc1cnc(-c2cnc(NCCNc3ccc(C#N)cn3)nc2-c2ccc(Cl)cc2Cl)[nH]1`, the Potency is reported as “inactive”.
With `O=C(Nc1cccnc1)N1CCC(Cc2cccc(Oc3ccc(C(F)(F)F)cn3)c2)CC1` the Potency was 15.3 µM (active).
In the case of `COc1cc(=C2C=c3ccccc3=N2)[nH]c1=Cc1[nH]c(C)cc1C`, the Potency is reported as 21.7 µM (active).
With `CCOc1ccc(Nc2nc(-c3c(C)nc4ccccn34)cs2)cc1` the Potency was 0.0049 µM (active).
In the case of `Cc1cc([C@@H](C)Nc2ccccc2C(=O)O)c2nc(N3CCOCC3)cc(=O)n2c1`, the Potency is reported as 5.59 µM (active).
In the case of `C[C@]1(CO)CN(c2cc(C(=O)Nc3ccc4c(c3)-c3c(c(C(N)=O)nn3-c3ccc(F)cc3)CC4)c(Cl)cn2)C[C@@]1(C)CO`, the Potency is reported as 1.72 µM (active).
In the case of `NC(=O)c1ccc(N(C(N)=O)c2c(F)cccc2F)nc1-c1ccc(F)cc1F`, the Potency is reported as 34.3 µM (active).
With `CN(C)CC=CC(=O)Nc1cc2c(Nc3ccc(F)c(Cl)c3)ncnc2cc1O[C@H]1CCOC1` the Potency was 24.3 µM (active).
For `CC(C)(C)c1cnc(CSc2cnc(NC(=O)C3CCNCC3)s2)o1`, the Potency was 0.968 µM (active).
In the case of `Cn1c(=O)c(F)c(Nc2ccc(I)cc2F)c2c(=O)n(C[C@@H](O)CO)cnc21`, the Potency is reported as 4.85 µM (active).
With `COC(=O)c1c(Cl)c(Cl)c(C(=O)OC)c(Cl)c1Cl` the Potency was “inactive”.
In the case of `CN1CCN(c2cc(C(=O)Nc3ccc4c(c3)-c3c(c(C(N)=O)nn3-c3ccc(F)cc3)CC4)c(Cl)cn2)CC1`, the Potency is reported as 2.73 µM (active).
With `O=C1C(Cl)=C(NCCN2CCOCC2)C(=O)c2ncccc21` the Potency was 34.3 µM (active).
In the case of `Cc1ccc(C(=O)N(CCCN)[C@@H](c2nc3cc(Cl)ccc3c(=O)n2Cc2ccccc2)C(C)C)cc1`, the Potency is reported as “inactive”.
In the case of `CN1CCC(CNc2ccc3ncc(-c4cccc(OC(F)(F)F)c4)n3n2)CC1`, the Potency is reported as 17.2 µM (active).
With `Cc1ccc(NC(=O)c2cccc(C(C)(C)C#N)c2)cc1Nc1ccc2ncn(C)c(=O)c2c1` the Potency was 17.2 µM (active).
With `c1cc(-c2cnn3cc(-c4ccc(OCCN5CCCCC5)cc4)cnc23)ccn1` the Potency was 17.2 µM (active).
In the case of `Cc1cc(-c2ccc(CC(=O)Nc3ccc(-c4cccnc4)cc3)cc2)ccn1`, the Potency is reported as 19.3 µM (active).
For `CC(=O)N(C)C1(c2ccccc2)CCN(CCC[C@]2(c3ccc(Cl)c(Cl)c3)CCCN(C(=O)c3ccccc3)C2)CC1`, the Potency was “inactive”.
With `Cc1cc(Nc2cc(N3CCN(C)CC3)nc(C=Cc3ccccc3)n2)n[nH]1` the Potency was 8.85 µM (active).
